Source: PubChem BioAssay (EPA / NIEHS)
Active and inactive are the calls of the source. How the source made its calls: active means hit-call score of the fitted dose curve at least 0.9, where 1 is the maximum; inactive means score below 0.9.

Read-out: Monocyte Chemoattractant Protein-1 (MCP1), CCL2 (gene 6347)
Assay: BSK_LPS_MCP1: BioMAP Diversity Plus: LPS Assay for Monocyte Chemoattractant Protein-1 (MCP1) Biomarker Activity (AID 2283081)
Settings: primary human HUVEC with PBMC; actives raise or lower the signal
How it was run: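 ELISA read-out of MCP-1 after 24 h chemical dosing of a human umbilical vein endothelial cell/peripheral blood mononuclear cell co-culture stimulated with LPS. Gain or loss of signal fitted relative to DMSO controls.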

Compound	outcome
CC(C)C(=O)Nc1ccc([N+](=O)[O-])c(C(F)(F)F)c1	inactive
CCOC(N)=O	inactive
CC[C@H](C)C(=O)O[C@H]1C[C@H](O)C=C2C=C[C@H](C)[C@H](CC[C@@H](O)C[C@@H](O)CC(=O)O)[C@H]21	inactive
O=C(O)c1ccc2c(c1)nc(C(=O)NC1CCN(C3CC3)CC1)n2Cc1cc(-c2ccc(Cl)s2)on1	inactive
NC(=O)N1c2ccccc2C=Cc2ccccc21	inactive

Read-out: not listed separately
Assay: BSK_LPS_PGE2: BioMAP Diversity Plus: LPS Assay for Prostaglandin E2 (PGE2) Biomarker Activity (AID 2283082);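 on AC50: secreted prostaglandin E2 measured by ELISA in LPS-stimulated co-culture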
Settings: primary human HUVEC with PBMC; actives raise or lower the signal
How it was run: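 ELISA read-out of PGE2 from human umbilical vein endothelial cells co-cultured with peripheral blood mononuclear cells under LPS, 24 h post-dose. Gain or loss of signal scored relative to DMSO baseline.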

Compound	outcome	AC50
CCCCCCCCCCCCCCCCOS(=O)(=O)O	inactive	
O=C(NO)C1(NS(=O)(=O)c2ccc(Oc3ccc(F)cc3)cc2)CCOCC1	inactive	
CC(C)CC(C)O (configuration not stated)	inactive	
CC(C)CCCCCCOC(=O)C1CCCCC1C(=O)OCCCCCCC(C)C (configuration not stated)	inactive	
CC(=O)c1ccccc1	inactive	
c1ccc2cc3ccccc3cc2c1	inactive	
Cc1ncc([C@@H](CCCCCCc2ccc3c(n2)NCCC3)CC(=O)O)cn1	inactive	
CC(C)c1nnc2ccc(-c3ocnc3-c3cc(F)ccc3F)cn12		346 nM (active)
COCc1nnc(-c2ccc[n+]([O-])c2)n1-c1c(Cl)c(Cl)cc2[nH]c(=O)c(=O)[nH]c12	inactive	
O=C(O)c1cccc(C(=O)O)c1	inactive	
CCCC(CCC)C(=O)O	inactive	
C[C@@H](Oc1ccc(CNC(=O)c2cccnc2Oc2ccc3c(c2)OCO3)c(F)c1)C(=O)O	inactive	
OC[C@H]1O[C@@](CO)(O[C@H]2O[C@H](CO)[C@@H](O)[C@H](O)[C@H]2O)[C@@H](O)[C@@H]1O	inactive	
CCCCCCCCCC	inactive	
OCCOCCOCCO	inactive	
c1ccc2ncccc2c1	inactive	
COc1cc(C(C)C)c2c(c1)S(=O)(=O)N(COc1cc(=O)n3cccc(OCCN4CCCCC4)c3n1)C2=O	inactive	
S=P(N1CC1)(N1CC1)N1CC1	inactive	
OC(O)(C(F)C(O)(O)C(F)(F)F)C(F)(F)F	inactive	
NCC(F)(F)C(F)(F)C(F)(F)C(F)(F)F	inactive	
c1ccc2c(c1)-c1cccc3c1c-2cc1ccccc13	inactive	
Nc1ccn([C@@H]2O[C@H](CO)[C@@H](O)[C@@H]2O)c(=O)n1	inactive	
CC(C)C(=O)Nc1ccc([N+](=O)[O-])c(C(F)(F)F)c1	inactive	
CCOC(N)=O	inactive	
CC[C@H](C)C(=O)O[C@H]1C[C@H](O)C=C2C=C[C@H](C)[C@H](CC[C@@H](O)C[C@@H](O)CC(=O)O)[C@H]21	inactive	
O=C(O)c1ccc2c(c1)nc(C(=O)NC1CCN(C3CC3)CC1)n2Cc1cc(-c2ccc(Cl)s2)on1	inactive	
NC(=O)N1c2ccccc2C=Cc2ccccc21	inactive	
